# Key:
# Assay in all cases: growth inhibition (% activity, log2 RLU normalised to DMSO / staurosporine); higher = more growth inhibition
# Settings in all cases: 33 µM
# DIPGX29 = test system: DIPGX29 (H3.3 K27M diffuse intrinsic pontine glioma line)
# How it was run: (§1)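 The growth-inhibition value is the median over replicates. pHGG cell lines and H9-derived neural stem cells on Geltrex-coated 384-well plates received approved drugs by pin tool at a single final concentration of about 33 μM, in triplicate, for 7 days at 37 °C, 5% CO2. CellTiter-Glo luminescence was log2-transformed and normalised per plate to % activity between solvent and positive control wells.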
# DIPGX37 = test system: DIPGX37 (H3.3 K27M diffuse intrinsic pontine glioma line)
# How it was run: as §1
# DIPGX7 = test system: DIPGX7 (H3.3 K27M diffuse intrinsic pontine glioma line)
# How it was run: as §1
# DIPGX9 = test system: DIPGX9 (diffuse intrinsic pontine glioma line)
# How it was run: as §1
# HGGX39 = test system: HGGX39 (paediatric high-grade glioma line)
# How it was run: as §1
# HGGX6 = test system: HGGX6 (H3.3 G34R paediatric high-grade glioma line)
# How it was run: as §1
# HNSC = test system: HNSC
# How it was run: as §1
# SUDIPGIV = test system: SUDIPGIV (diffuse intrinsic pontine glioma line)
# How it was run: as §1
# SUDIPGVI = test system: SUDIPGVI (diffuse intrinsic pontine glioma line)
# How it was run: as §1
# SUDIPGXIII = test system: SUDIPGXIII (diffuse intrinsic pontine glioma line)
# How it was run: as §1
SMILES,growth inhibition (DIPGX29) [%],growth inhibition (DIPGX37) [%],growth inhibition (DIPGX7) [%],growth inhibition (DIPGX9) [%],growth inhibition (HGGX39) [%],growth inhibition (HGGX6) [%],growth inhibition (HNSC) [%],growth inhibition (SUDIPGIV) [%],growth inhibition (SUDIPGVI) [%],growth inhibition (SUDIPGXIII) [%]
CC(C)N(CCNC(=O)CN1CCCC1=O)C(C)C,2.94,3.86,1.76,4.77,3.31,3.19,1.2,-0.694,3.19,2.1
N.N.[Cl][Pt][Cl],-1.13,0.384,0.191,0.402,-0.146,-3.02,-5.11,-3,-1.15,1.82
C[C@@H]1CC[C@H]2[C@@H](C)C(=O)O[C@@H]3O[C@@]4(C)CC[C@@H]1[C@]32OO4,3.47,-0.962,4.12,4.81,4.98,4.39,14.5,12.8,-4.44,20.5
CNC(=O)Oc1ccc2c(c1)[C@]1(C)CCN(C)[C@@H]1N2C,-0.0328,2.09,-0.713,-0.267,-1.19,1.68,-0.354,-0.781,2.19,1.12
NCCc1c[nH]c2ccc(O)cc12,-2.73,0.315,-2.87,-2.24,-2.22,-1.35,-4.26,0.704,-3.47,0.646
O=C(O[C@H]1C[N+]2(CCCOc3ccccc3)CCC1CC2)C(O)(c1cccs1)c1cccs1,-1.76,-1.33,-0.665,-1.04,-0.0721,-0.623,3.39,-1.77,-5.53,0.0508
C[N+](C)(C)CCCCCCCCCC[N+](C)(C)C,0.486,-0.577,1.7,1.41,3.26,2.4,1.52,0.278,4.87,-1.36
CN(C)C(=O)Oc1cccc([N+](C)(C)C)c1,-3.32,0.574,-0.239,-1.38,-0.512,-1.84,-0.376,-1.46,-1.83,1.72
CC(=O)O[C@H]1C[C@@H]2CC[C@@H]3[C@H](CC[C@@]4(C)[C@H]3C[C@H]([N+]3(C)CCCCC3)[C@@H]4OC(C)=O)[C@@]2(C)C[C@@H]1[N+]1(C)CCCCC1,-1.09,0.743,-0.188,0.99,-0.431,1.2,-0.41,-0.385,0.196,
CCC(COC(=O)c1cc(OC)c(OC)c(OC)c1)(c1ccccc1)N(C)C (centres undefined),7.04,-5.85,26.9,2.8,7.48,5.32,52.1,23.2,-0.409,-13.6
NCC(CC(=O)O)c1ccc(Cl)cc1 (centres undefined),1.57,-2.95,2.49,1.01,0.323,-0.203,33.3,2.9,-4.01,0.136
CNCC(=O)c1ccc(O)c(O)c1,-1.95,2.52,-0.724,-0.688,0.248,-0.714,-1.87,0.154,-1.65,3.12
CC(=O)OC12COC1CC(O)C1(C)C(=O)C(O)C3=C(C)C(O)CC(O)(C(OC(=O)c4ccccc4)C21)C3(C)C (centres undefined),7.46,3.33,4.76,9.41,14.7,6.8,11.9,21.5,1.87,3.01
Cc1cc(C(C#N)c2ccc(Cl)cc2)c(Cl)cc1NC(=O)c1cc(I)cc(I)c1O (centres undefined),-4.52,-1.84,-0.384,-2.01,-0.728,-4.74,4.96,-0.00583,-3.36,3.29
Cc1cccc(C)c1NC(=O)CN1CCCC1=O,-3.64,-1.99,-0.96,-1.24,-0.565,-3.14,6.05,-2.89,-1.55,-1.38
CCC1(c2cccc(O)c2)CCCCN(C)C1 (centres undefined),0.813,0.766,-0.204,0.246,-0.148,-2.47,18.5,-0.915,-3.26,-1.39
C=C(C)[C@@H]1[C@H]2OC(=O)[C@@H]1[C@]1(O)C[C@H]3O[C@]34C(=O)O[C@H]2[C@]14C,-0.435,1.09,-0.608,0.386,1.14,0.986,-1.08,-0.711,2.74,0.384
C=C1C[C@@H]2[C@H](CC[C@]3(C)C(=O)CC[C@@H]23)[C@@]2(C)C=CC(=O)C=C12,2.35,1.24,3.42,2.01,0.458,-1.58,-0.552,-2.53,-2.19,0.875
C[N+]1(C)CCCC(OC(=O)C(O)(c2ccccc2)c2ccccc2)C1 (centres undefined),-0.577,0.259,-0.262,0.527,-0.329,-1.01,20.4,-0.578,-2.44,-1.44
